Structures are written as SMILES. Results filed as inconclusive are left out. Where a call stands in place of a potency, no number is given. Active and inactive are the calls of the source. Calls follow the shape of the dose curve; as a rule, active = well fitted activation curve with a large enough effect in the main read-out, with a control signal flat (not every such curve was filed as active); inconclusive = small, poorly fitted or top-dose-only effect, or effect the other way, or a change in a side signal; inactive = flat fitted curve, though single readings scatter.

This note sets out measurements from PubChem BioAssay (NCATS).

Chain of 3',5'-cyclic-AMP phosphodiesterase 4B (Homo sapiens) (Q07343 whole entry, looked up): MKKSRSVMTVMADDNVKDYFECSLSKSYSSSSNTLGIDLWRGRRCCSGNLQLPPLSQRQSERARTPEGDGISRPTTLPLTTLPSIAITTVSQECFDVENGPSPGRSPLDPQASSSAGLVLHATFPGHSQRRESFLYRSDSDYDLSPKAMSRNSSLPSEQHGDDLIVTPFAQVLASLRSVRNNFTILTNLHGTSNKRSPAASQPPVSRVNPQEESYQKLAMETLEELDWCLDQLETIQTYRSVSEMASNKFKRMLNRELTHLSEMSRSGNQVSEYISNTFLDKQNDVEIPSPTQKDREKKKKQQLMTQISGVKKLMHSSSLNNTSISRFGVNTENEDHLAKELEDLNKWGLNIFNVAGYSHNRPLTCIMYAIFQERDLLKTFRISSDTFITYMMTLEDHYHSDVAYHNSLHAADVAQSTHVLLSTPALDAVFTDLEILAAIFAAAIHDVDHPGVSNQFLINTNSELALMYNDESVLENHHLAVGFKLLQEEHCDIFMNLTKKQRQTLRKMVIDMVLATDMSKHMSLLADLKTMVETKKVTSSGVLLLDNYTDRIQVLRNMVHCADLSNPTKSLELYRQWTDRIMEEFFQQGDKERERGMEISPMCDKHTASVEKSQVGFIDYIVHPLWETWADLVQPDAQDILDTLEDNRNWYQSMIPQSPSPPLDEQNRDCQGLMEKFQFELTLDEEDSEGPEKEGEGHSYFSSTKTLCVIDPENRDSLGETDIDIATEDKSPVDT

The assay concerns the target 3',5'-cyclic-AMP phosphodiesterase 4B (Homo sapiens) (UniProt Q07343). Put plainly: qHTS Assay for Inhibitors of PDE-IV (AID 607). Particulars: HEK293 ACTOne CNG channel cells, membrane potential fluorescence; series mostly up to 22.9 µM. In short, it runs like this: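 Live HEK293 cells with a modified cyclic nucleotide-gated (CNG) channel report intracellular cAMP via membrane-potential dye fluorescence (ex 535/em 590 nm). Endogenous PDE-IV was targeted. Compounds were tested at up to 22.9 uM final; RO 20-1724 100 uM served as control.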
For the compound `Clc1ccccc1-c1nccc(-n2ccnc2)n1`, the Potency entry is “inactive”.
As for `Cc1cccc(CNc2ccnc(-c3ccoc3)n2)c1`, the Potency entry was “inactive”.
As to `c1nc(NC2CCNCC2)c2cc(-c3ccc4c(c3)OCO4)ccc2n1`, the Potency entry is “inactive”.
For the compound `O=c1c(-c2ccccc2)nc2cnc(Oc3ccccc3)nc2n1Cc1cccs1`, the Potency result is “inactive”.
Regarding `COc1ccc(-n2c(=O)c(-c3cn(C)c4ccccc34)nc3cnc(OC)nc32)cc1`, the Potency entry was “inactive”.
For the compound `FC(F)(F)c1ccccc1-c1cc(N2CCNCC2)ncn1`, the Potency result was “inactive”.
`CC(=O)NCCNc1nc(-c2ccccc2C(F)(F)F)nc2ccccc12`: the Potency result is “inactive”.
`CN(Cc1ccco1)c1cc(-c2ccccc2Cl)ncn1`: the Potency result was “inactive”.
As to `COc1ccc(-n2c(=O)cnc3cnc(Oc4ccccc4)nc32)cc1`, the Potency result is “inactive”.
As for `COc1ncc2nc(-c3cccc(C#N)c3)c(=O)n(CCC#N)c2n1`, the Potency entry was “inactive”.
Under `CN(Cc1ccco1)c1ncnc2ccc(-c3cccc(C#N)c3)cc12` stands “inactive”; under `COc1ncc2nc(-c3cc(F)cc(F)c3)c(=O)n(CCC#N)c2n1`, “inactive”; under `COc1ccc(-n2c(=O)c(C)nc3cnc(Oc4ccccc4)nc32)cc1`, “inactive”.
With `Cn1c(=O)c(-c2cc(F)cc(F)c2)nc2cnc(Oc3ccccc3)nc21`, the Potency entry was “inactive”.
Under `CNc1nc(-c2ccccc2Cl)nc2ccccc12` stands “inactive”; under `CC(=O)NCCNc1nc(-c2ccccc2Cl)nc2ccccc12`, “inactive”.
On to `O=c1c(-c2ccc(F)cc2)nc2cnc(N3CCOCC3)nc2n1C[C@H]1CCCO1`, for which the Potency result was “inactive”.
Take `Cc1cccc(CNc2ncncc2-c2cccc(C#N)c2)c1`: the Potency entry was “inactive”.
For `COc1ccc(Oc2ncc3nc(-c4ccc(OC)cc4)c(=O)n(Cc4cccs4)c3n2)cc1`, the Potency entry is “inactive”.
